Results: ChEMBL document CHEMBL2218924, “A broad activity screen in support of a chemogenomic map for kinase signalling research and drug discovery” (Biochem J, 2013)

Tests used:
[1] = target: T1, Serine/threonine-protein kinase BRSK1 (Homo sapiens) (UniProt Q8TDC3); settings: at 1 µM
T1 sequence (whole entry): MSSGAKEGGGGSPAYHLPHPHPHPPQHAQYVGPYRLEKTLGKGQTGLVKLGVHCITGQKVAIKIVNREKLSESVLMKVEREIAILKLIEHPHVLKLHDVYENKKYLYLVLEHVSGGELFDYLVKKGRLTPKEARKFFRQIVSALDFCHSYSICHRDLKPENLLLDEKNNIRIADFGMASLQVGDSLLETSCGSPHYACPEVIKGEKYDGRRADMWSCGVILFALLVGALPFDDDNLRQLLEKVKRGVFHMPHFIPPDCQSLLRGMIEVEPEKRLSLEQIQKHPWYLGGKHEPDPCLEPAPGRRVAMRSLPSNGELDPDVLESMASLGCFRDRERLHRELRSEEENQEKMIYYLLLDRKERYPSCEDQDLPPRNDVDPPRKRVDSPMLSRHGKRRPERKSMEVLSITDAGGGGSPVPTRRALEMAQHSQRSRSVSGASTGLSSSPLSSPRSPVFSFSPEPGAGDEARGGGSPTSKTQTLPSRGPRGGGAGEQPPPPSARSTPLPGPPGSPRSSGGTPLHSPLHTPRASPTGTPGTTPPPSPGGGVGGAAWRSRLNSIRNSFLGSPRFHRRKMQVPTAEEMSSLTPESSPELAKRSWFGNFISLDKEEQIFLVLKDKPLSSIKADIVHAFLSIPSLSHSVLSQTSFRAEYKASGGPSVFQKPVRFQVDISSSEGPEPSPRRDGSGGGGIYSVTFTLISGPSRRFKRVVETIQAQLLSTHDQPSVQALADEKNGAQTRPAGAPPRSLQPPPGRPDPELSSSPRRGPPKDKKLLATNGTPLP

[2] = target: T1, Serine/threonine-protein kinase BRSK1 (Homo sapiens); settings: at 10 µM
[3] = target: T2, Serine/threonine-protein kinase BRSK2 (Homo sapiens) (UniProt Q8IWQ3); settings: at 1 µM
T2 sequence (whole entry): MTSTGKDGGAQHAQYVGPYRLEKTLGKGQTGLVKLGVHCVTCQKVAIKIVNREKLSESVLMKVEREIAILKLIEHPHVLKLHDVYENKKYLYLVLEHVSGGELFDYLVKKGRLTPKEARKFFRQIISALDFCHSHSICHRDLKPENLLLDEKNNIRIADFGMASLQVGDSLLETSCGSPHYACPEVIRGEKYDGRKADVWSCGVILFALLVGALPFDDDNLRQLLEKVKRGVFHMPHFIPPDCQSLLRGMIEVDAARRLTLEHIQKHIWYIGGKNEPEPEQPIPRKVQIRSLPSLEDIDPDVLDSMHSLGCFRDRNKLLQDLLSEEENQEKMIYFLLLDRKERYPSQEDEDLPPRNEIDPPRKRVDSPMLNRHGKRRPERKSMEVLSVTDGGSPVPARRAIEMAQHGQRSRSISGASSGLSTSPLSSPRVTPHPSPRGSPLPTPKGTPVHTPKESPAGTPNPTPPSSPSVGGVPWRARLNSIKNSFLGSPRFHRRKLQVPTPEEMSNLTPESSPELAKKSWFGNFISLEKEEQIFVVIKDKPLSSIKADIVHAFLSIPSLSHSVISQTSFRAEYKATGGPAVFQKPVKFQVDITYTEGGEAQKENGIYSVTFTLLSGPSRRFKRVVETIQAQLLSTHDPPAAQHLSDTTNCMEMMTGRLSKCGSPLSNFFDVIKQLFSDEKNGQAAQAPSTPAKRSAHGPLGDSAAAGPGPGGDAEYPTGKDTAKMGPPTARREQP

[4] = target: T2, Serine/threonine-protein kinase BRSK2 (Homo sapiens); settings: at 10 µM
[5] = target: T3, Cyclin-dependent kinase 1/cyclin B1 (Homo sapiens) (UniProt P06493+P14635); settings: at 1 µM
[6] = target: T3, Cyclin-dependent kinase 1/cyclin B1 (Homo sapiens); settings: at 10 µM
[7] = target: T4, Cyclin-dependent kinase 2/cyclin A (Homo sapiens) (UniProt P24941+P20248+P78396); settings: at 1 µM
[8] = target: T4, Cyclin-dependent kinase 2/cyclin A (Homo sapiens); settings: at 10 µM
[9] = target: T5, Cyclin-dependent kinase 2/cyclin E (Homo sapiens) (UniProt P24864+P24941+O96020); settings: at 1 µM
[10] = target: T5, Cyclin-dependent kinase 2/cyclin E (Homo sapiens); settings: at 10 µM

T3 sequence (P06493 whole entry, looked up): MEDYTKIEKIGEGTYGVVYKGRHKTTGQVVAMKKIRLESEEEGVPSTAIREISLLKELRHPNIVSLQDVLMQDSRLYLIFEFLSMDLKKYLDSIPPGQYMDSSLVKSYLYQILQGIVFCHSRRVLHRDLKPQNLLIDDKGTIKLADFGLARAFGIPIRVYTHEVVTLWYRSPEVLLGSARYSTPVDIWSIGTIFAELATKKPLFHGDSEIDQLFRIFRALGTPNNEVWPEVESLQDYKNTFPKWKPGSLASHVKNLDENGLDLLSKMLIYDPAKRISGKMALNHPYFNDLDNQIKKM
T3 sequence (P14635 whole entry, looked up): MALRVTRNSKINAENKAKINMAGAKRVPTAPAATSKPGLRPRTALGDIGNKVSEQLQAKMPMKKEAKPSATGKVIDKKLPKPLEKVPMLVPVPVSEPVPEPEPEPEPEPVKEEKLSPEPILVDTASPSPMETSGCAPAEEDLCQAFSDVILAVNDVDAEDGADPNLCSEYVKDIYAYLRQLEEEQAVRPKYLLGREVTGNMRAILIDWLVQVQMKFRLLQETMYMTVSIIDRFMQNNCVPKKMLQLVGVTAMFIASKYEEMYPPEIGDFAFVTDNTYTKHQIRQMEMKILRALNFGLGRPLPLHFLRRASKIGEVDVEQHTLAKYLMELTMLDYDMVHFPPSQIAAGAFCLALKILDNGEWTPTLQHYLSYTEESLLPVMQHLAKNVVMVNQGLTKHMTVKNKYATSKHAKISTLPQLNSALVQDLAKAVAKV

Row | SMILES | residual activity [1] | residual activity [2] | residual activity [3] | residual activity [4] | residual activity [5] | residual activity [6] | residual activity [7] | residual activity [8] | residual activity [9] | residual activity [10]
1 | Cc1nc(-c2ccccc2)c(-c2ccncc2)o1 | 103% | 85% | 120% | 96% | 104% | 92% | 97% | 92% | 104% | 95%
2 | Oc1c2ccccc2c2c3c(cccc13)N=N2 | 38% | 29% | 64% | 9% | 52% | 35% | 59% | 36% | 8% | 3%
3 | NC(=O)c1ccc2[nH]c(-c3ccc(Oc4ccc(Cl)cc4)cc3)nc2c1 | 83% | 81% | 116% | 88% | 93% | 56% | 82% | 83% | 91% | 87%
4 | Cn1nc2c3c(cccc31)C(=O)c1ccccc1-2 | 83% | 68% | 101% | 61% | 101% | 86% | 80% | 84% | 87% | 82%
5 | Cc1cc(Nc2nc(-c3ccccc3)nc3ccccc23)n[nH]1 | 57% | 12% | 59% | 7% | 97% | 68% | 67% | 25% | 70% | 15%
6 | Cc1ccc(S(=O)(=O)/C=C/C#N)cc1 | 83% | 99% | 113% | 77% | 106% | 102% | 124% | 91% | 91% | 105%
7 | O=c1cc(-c2cccc3c2Sc2ccccc2S3)oc(N2CCOCC2)c1 | 102% | 96% | 107% | 96% | 101% | 77% | 96% | 78% | 101% | 87%
8 | O=[N+]([O-])c1ccc(-c2nc(-c3ccc(F)cc3)c(-c3ccncc3)[nH]2)cc1 | 97% | 101% | 118% | 103% | 102% | 103% | 90% | 79% | 105% | 96%
9 | Cn1cc(/C=C2\C(=O)Nc3ccc(S(N)(=O)=O)cc32)c2ccccc21 | 23% | 3% | 36% | 19% | 34% | 39% | 68% | 46% | 67% | 52%
10 | COc1ccc(S(=O)(=O)N(CCO)c2ccccc2CN(C)C/C=C/c2ccc(Cl)cc2)cc1 | 81% | 63% | 114% | 88% | 117% | 90% | 76% | 64% | 106% | 95%
11 | Oc1ccc(-c2nc(-c3ccc(F)cc3)c(-c3ccncc3)[nH]2)cc1 | 102% | 63% | 124% | 90% | 101% | 92% | 95% | 88% | 108% | 91%
12 | Nc1cccc(-c2cc3c(Oc4cccc(O)c4)ncnc3[nH]2)c1 | 45% | 8% | 75% | 20% | 81% | 33% | 74% | 27% | 91% | 41%
13 | Oc1n[nH]c2nnc(-c3c(-c4ccccc4)nn4ccccc34)cc12 | 88% | 76% | 112% | 83% | 109% | 105% | 89% | 86% | 89% | 93%
14 | COc1cc2ncnc(Nc3ccc(Oc4ccccc4)cc3)c2cc1OC | 55% | 60% | 89% | 102% | 99% | 102% | 130% | 101% | 106% | 106%
15 | Nc1nc(Nc2ccc(S(N)(=O)=O)cc2)nn1C(=S)Nc1c(F)cccc1F | 0% | 0% | 0% | 1% | 0% | -1% | -2% | -1% | -1% | -2%
16 | Oc1ccc(Nc2nc(-c3ccc(Cl)cc3)cs2)cc1 | 81% | 90% | 125% | 126% | 111% | 84% | 101% | 78% | 100% | 93%
17 | CN(C)c1ccc(/C=C2\C(=O)Nc3ccccc32)cc1 | 83% | 69% | 90% | 61% | 97% | 112% | 111% | 91% | 111% | 103%
